# Hits are enriched below; roughly 4.9% of the tested compounds scored in any of these assays.
# dFosB act = activators of delta FosB homodimer, primary screen, biochemical, fluorescence polarization, TAMRA-CDK5 oligo, single point; purified delta FosB; percent of positive-control signal above neutral wells; 340,000 compounds, 0.99% hits; activation, % at 25 µM;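 active means mean activation above about 17%, with every replicate also reaching it, limit read from the data, passing the limit was not always enough; inconclusive means only one of the two conditions met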
# Target sequence (P13346 whole entry, looked up): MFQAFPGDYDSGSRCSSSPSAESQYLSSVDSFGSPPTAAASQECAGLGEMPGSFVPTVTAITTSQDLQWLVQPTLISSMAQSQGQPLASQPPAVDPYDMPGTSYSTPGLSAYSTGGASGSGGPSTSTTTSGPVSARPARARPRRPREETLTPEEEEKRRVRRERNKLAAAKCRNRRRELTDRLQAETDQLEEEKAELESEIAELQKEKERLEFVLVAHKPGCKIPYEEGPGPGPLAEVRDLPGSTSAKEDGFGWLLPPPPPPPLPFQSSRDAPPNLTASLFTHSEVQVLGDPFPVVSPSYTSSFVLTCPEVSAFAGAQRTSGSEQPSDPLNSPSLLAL
# HSF1 inh = HSF1 inhibitors in luciferase reporter cells, primary screen, cell-based, NIH3T3, luminescence | AID 2098, 2009 | 300,000 compounds, 0.77% hits | activity change, negative = inhibition, % at 7.5 µM (by protocol) | NIH3T3-HGL HSE-luciferase, MG132-induced, luminescence 8 h; stronger effect = lower value;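 active means more than half of replicate wells show activity change below -50%, luminescence cut by over half; inconclusive means some wells, but at most half, below -50%; inactive means no replicate well below -50%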;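 further: luciferase reports HSF-1 transcriptional activity via heat shock element; 0% = median of DMSO wells and -100% = zero luminescence signal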
# HSF-1 act = HSF-1 activators, primary screen, NIH3T3-HGL cells, MG132 stress, luminescence, single point; 300,000 compounds, 1.7% hits; NIH3T3-HGL HSF-1 luciferase reporter, 8 h; 100% = twice DMSO control signal; activation, % at 9 µM; AID 504408, 2011;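 active means mean replicate activation of at least 50% with a set share of replicates each reaching 50%; inconclusive means only one of those two conditions met; inactive means mean below 50% and too few replicates reaching it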;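 further: 0% = median of the neutral control wells and 100% = twice that signal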
# Platelet DG rel = inhibitors of platelet dense granule secretion, primary screen, cell-based, MLPCN, human platelets; human platelet-rich plasma, SFLLRN dense granule ATP release, luminescence; inhibition, %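 (compounds screened at 7.5 µM in platelet-rich plasma)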; 300,000 compounds, 0.22% hits; AID 1663, 2009;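 active means mean replicate score, as percent of positive control, at or above 50; inconclusive means mean below 50 but at least one replicate at or above 50; inactive means mean and every replicate below 50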
# MPTP block = mitochondrial permeability transition pore inhibitors, primary screen, biochemical, isolated mouse mitochondria, absorbance; Ca2+ swelling absorbance, 30 min; inhibition, % at 10 µM; 360,000 compounds, 1.4% hits;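 active means inhibition of 50% or more, scaled per plate between neutral and stimulator controls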;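 further: 0% = DMSO wells given calcium and 100% = 1 mM EGTA wells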
# HSP90 inh = HSP90 inhibitors, primary screen, cell lysate, luminescence; inhibition, % at 5.6 µM; AID 1789, 2009; Rabbit reticulocyte lysate, luciferase refolding luminescence, 3 h; 290,000 compounds, 0.91% hits;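 active means inhibition above the screen-wide mean plus 3 SD, computed separately per campaign, cut at about 16% in these data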;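 further: 0% = DMSO wells and 100% = 60 µM geldanamycin wells; inhibitors lower the luminescence because luciferase stays unfolded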
# Rh123 counter = fluorescence retest of MPTP screen hits in isolated mitochondria, single concentration; shares compounds with MPTP block; membrane potential, Rhodamine 123 fluorescence; inhibition, % at 10 µM; 5,000 compounds, 78% hits; AID 624504, 2012; in the data active means inhibition above about 22%;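 further: 0% = DMSO vehicle and 100% = positive control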
# MPTP swell DR = mitochondrial permeability transition pore inhibitors, dose response, biochemical, absorbance, uHTS hits; shares compounds with MPTP block; isolated mitochondria swelling; IC50, µM; 780 compounds, 58% hits; AID 651561, 2012; in the data active means IC50 below about 20 µM
# MPTP cs DR = fluorescent counter-screen in isolated mitochondria, dose response, counter-screen for MPTP inhibitor project, biochemical, fluorescence, uHTS hits; shares compounds with MPTP block; isolated mitochondria counterscreen, fluorescence read-out; IC50, µM; 780 compounds, 49% hits; in the data active means IC50 below about 80 µM
# The depositor's hits bear a star; ? = inconclusive; · = not tested or not shown.
SMILES,dFosB act,HSF1 inh,HSF-1 act,Platelet DG rel,MPTP block,HSP90 inh,Rh123 counter,others
O=C(Nc1nnc(C2CC2)s1)C1Cc2ccccc2CN1S(=O)(=O)c1cccs1 (stereo unspecified),-3,20,37,-16,2,1,·,
COc1cccc(C2NC(c3cccc(OC)c3O)C(C)C(=O)C2C)c1O (stereo unspecified),-4,20,20,-1,-1,1,·,
CCN(c1ccccc1)S(=O)(=O)c1ccc(C(=O)Nc2cccc(NC(C)=O)c2)cc1,-12,·,·,·,-1,·,·,
CCC(C)(C)n1nnnc1C(c1cc2cc(C)cc(C)c2[nH]c1=O)N1CCCC1 (stereo unspecified),6,·,·,·,-2,2,·,
CCOc1ccccc1C(=O)N(Cc1ccc(C)o1)C1CCS(=O)(=O)C1 (stereo unspecified),-4,-1,1,1,-1,2,·,
O=C(Nc1nccs1)C(c1ccccc1)N1CCCCC1 (stereo unspecified),11,-3,5,-9,0,-1,·,
Cc1cccc(NC(=O)Nc2ccc(Oc3c(F)c(F)c(F)c(F)c3F)cc2)c1,-1,0,-6,-10,88*,0,60*,
O=C(Nc1cccc(Cl)c1)N(CCN1CCOCC1)Cc1cccc(Cl)c1,-4,0,29,11,85*,-2,91*,
O=C(Nc1cccc(S(=O)(=O)N2CCCCCC2)c1)c1cc(=O)c2ccccc2o1,1,-7,14,1,52*,-2,64*,
CSc1cccc(NC(=O)/C=C/c2ccccc2)c1,-6,27,74*,-5,52*,-5,53*,
CN1c2ccccc2C(O)=C(C(=S)Nc2ccc(F)c(Cl)c2)S1(=O)=O,1,20,27,-3,89*,1,72*,
O=[N+]([O-])c1ccccc1-c1cc(-c2cc(Cl)ccc2O)n[nH]1,6,33,21,8,20,1,·,
Cn1c(=O)c2[nH]c(CCCCc3nc4ccccc4[nH]3)nc2n(C)c1=O,4,·,·,·,-1,·,·,
COc1ccc(-c2nc3ccc(C(=O)NCCCN4CCOCC4)cc3nc2-c2ccc(OC)cc2)cc1,-27,-2,-8,7,84*,3,-2,MPTP swell DR=4.9*;MPTP cs DR=>80
Cc1ccc(S(=O)(=O)N2C[C@H]3C(=O)C[C@@H](c4ccc(Cl)cc4)N(S(=O)(=O)c4ccccc4C)[C@H]3C[C@H]2c2ccc(Cl)cc2)cc1,·,·,·,·,0,·,·,
COc1cccc(C(=O)N2CCC2(C)C(=O)O)c1 (stereo unspecified),·,·,·,·,0,·,·,
CCOC(=O)C1CCCN(C(=O)c2cc(C#N)cs2)CC1 (stereo unspecified),·,·,·,·,1,·,·,
COc1cccc(NC(=O)Nc2nc(SC(C)(C)C)ns2)c1,1,6,12,-6,93*,0,77*,
Cc1cccc2cc(/C=N/NC(=O)c3ccncc3)c(Cl)nc12,-13,8,8,12,4,-3,·,
O=C1c2cccc3c([N+](=O)[O-])ccc(c23)C(=O)N1CCc1ccccn1,2,10,8,-3,5,-4,·,
CSc1c(CC(=O)Nc2ccc(F)cc2)n(Cc2ccccc2)c2ccccc12,2,19,42,8,81*,0,67*,
COc1ccc(C(C(=O)NC2CCCCC2)N(C(=O)CCl)c2ccc(OC)cc2)cc1 (stereo unspecified),-11,-39,-35,7,2,4,·,
CCOC1=C2[C@@H](CN(S(=O)(=O)c3ccc(C)cc3)[C@H]2c2ccc(Cl)cc2)[C@H]2C(=O)N(c3ccccc3)C(=O)[C@H]2C1,·,·,·,·,2,·,·,
CC1(C(=O)NS(=O)(=O)c2cccc(C#N)c2)CCN1C(=O)Cc1ccccc1 (stereo unspecified),·,·,·,·,-1,·,·,
Cc1ccc(NC(=O)NNC(=O)Cn2nc(-c3ccccc3)c(-c3ccccc3)c(C#N)c2=O)cc1,-14,-4,-7,-3,1,-1,·,
SMILES,dFosB act,HSF1 inh,HSF-1 act,Platelet DG rel,MPTP block,HSP90 inh,Rh123 counter,others
O=c1oc2ccccc2c(Nc2ccc3ccccc3c2)c1[N+](=O)[O-],-5,-8,-15,1,62*,2,78*,
CN(Cc1ccccc1)C(=O)[C@@H]1CCCN1C(=O)[C@@H]1CCCN1C(=O)c1cccc(Cl)c1,·,·,·,·,-1,·,·,
CCOc1ccc2[nH]c3c(NCCC(C)C)ncnc3c2c1,-7,15,23,-1,78*,2,67*,
Cc1ccc2nc3c(cc2c1)CN(Cc1ccco1)C(=NCC1CCCO1)S3 (stereo unspecified),-11,-8,-5,6,-3,-1,·,
CCOC(=O)c1c(C)[nH]c(C(=O)COC(=O)c2ccc([N+](=O)[O-])o2)c1C,-5,·,·,·,-1,·,·,
O=C1Nc2ccccc2C1C(C[N+](=O)[O-])c1ccccn1 (stereo unspecified),1,1,-7,-9,1,-3,·,
O=[N+]([O-])c1ccc2nc(SCc3ccccc3Cl)sc2c1,-12,14,19,0,98*,2,68*,
CN1CCN(c2nc(-c3ccco3)cc(C(F)(F)F)n2)CC1,-3,-6,-5,-1,28,-5,·,
CCOc1cc(C(=S)N2CCOCC2)ccc1OS(=O)(=O)c1ccc(NC(C)=O)cc1,-8,-4,-4,0,1,-3,·,
Cc1cccc(Cn2nc(C(C)(C)C)cc2C(=O)Nc2ccc(F)cc2)c1,1,-17,-14,10,83*,-6,87*,
O=C(COC(=O)Cc1c(Cl)cccc1Cl)Nc1ccc(OC(F)(F)F)cc1,-6,-84*,-86,7,66*,-4,73*,
Cc1cc(C)c(CN2CCN(C(=O)Cn3cnc4c(OCc5ccccc5)ncnc43)CC2)c(C)c1,1,·,·,·,67*,·,84*,
CCc1ccc(-c2cc(C(=O)N3N=C(C(F)F)CC3(O)C(F)F)c3ccccc3n2)cc1 (stereo unspecified),-15,28,38,-5,84*,-3,83*,
CCOc1ccc(NC(=O)n2ncc3c(C)cccc32)cc1,-2,9,11,11,0,-7,·,
O=S(=O)(c1ccc(Cl)c(NC(=S)N/N=C/c2c(F)cccc2F)c1)N1CCOCC1,-4,-10,18,3,57*,5,47*,
Nc1ccn([C@@H]2O[C@H](C(=O)N3CCCN(Cc4cccs4)CC3)[C@@H](O)[C@H]2O)c(=O)n1,·,·,·,·,-1,·,·,

# High-throughput results (PubChem)
